# HepG2 viability – counter-screen for TGF-b inhibitors: cytotoxicity in HepG2 cells. 410,000 compounds, 0.76% hits. Potency, µM (titrated, usually from 46.1 µM), actives largely listed as cytotoxic. AID 588856. HepG2 CAGA-GFP viability, ATP luminescence, 18 h
#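 HepG2 CAGA-GFP cells (1000/well, DMEM with 1% FBS) received compound, then TGF-beta at 500 pg/mL final, and were incubated 18 hours at 37 degrees C. Viability was read by CellTiter-Glo luminescence. Media-only wells were set as complete cell-killing and DMSO as no toxicity.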
# mIDH1 inhibitor – human IDH1 R132H inhibition | O75874 | IDH1-R132H enzyme, NADPH consumption, diaphorase/resazurin fluorescence | Potency, µM (titrated, usually from 76.6 µM), hits mostly inhibitors | 390,000 compounds, 0.093% hits | AID 602179; also: nearly all actives have a fitted effect of over 65% in size
# Target sequence (O75874 whole entry R132H, stated change not applied): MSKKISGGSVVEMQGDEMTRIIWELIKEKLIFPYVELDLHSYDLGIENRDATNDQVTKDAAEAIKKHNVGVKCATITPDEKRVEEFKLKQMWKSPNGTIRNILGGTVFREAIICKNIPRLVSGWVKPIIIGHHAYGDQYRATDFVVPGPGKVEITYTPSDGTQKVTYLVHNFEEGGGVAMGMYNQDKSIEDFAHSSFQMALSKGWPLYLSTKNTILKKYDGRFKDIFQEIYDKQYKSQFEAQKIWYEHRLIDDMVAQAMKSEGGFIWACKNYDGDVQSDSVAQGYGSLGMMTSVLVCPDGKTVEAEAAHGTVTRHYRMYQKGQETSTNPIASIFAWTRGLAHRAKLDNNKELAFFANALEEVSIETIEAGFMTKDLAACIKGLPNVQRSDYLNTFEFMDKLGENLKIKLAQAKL
#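 IDH1-R132H (0.5 ug/mL) preincubated 30 min with compound, then NADPH (0.016 mM) and alpha-KG (2 mM) added; 80 min at RT, pH 7.5. Remaining NADPH coupled via diaphorase/resazurin to fluorescence (540/590 nm); concentration-response curves normalized to no-enzyme control.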
# ATXN2 expr inh – inhibitors of ATXN2 expression; Potency, µM (top dose mostly 57 µM), actives largely listed as inhibitors; AID 1745845; HEK-293 ATXN2-luciferase reporter, luminescence, 24 h; 360,000 compounds, 0.72% hits; also: nearly all actives have a fitted effect of over 55% in size
#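 ATXN2-luciferase reporter cells (luciferase flanked by upstream and downstream ATXN2 gene portions) were treated 24 h at 37 °C with compounds at up to 57 uM. SteadyGlo luminescence gave expression; GF-AFC fluorescence gave viability.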
# TGFb SMAD3 inh – inhibitors of TGF-b signaling | HepG2 CAGA-GFP TGF-b/SMAD3 reporter, GFP fluorescence, 18 h; TGF-beta stimulated, 500 pg/mL final | Potency, µM (highest dose often 46.1 µM), most hits filed as inhibitors | AID 588855 | 410,000 compounds, 1.2% hits; also: nearly all actives have a fitted effect of over 65% in size
#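 Cell-based qHTS in HEPG2 carrying a CAGA-GFP Smad reporter; compounds added before 500 pg/mL final TGF-beta, 18 h incubation at 37 degrees C, GFP fluorescence quantified per cell by imaging cytometry.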
# ATXN viability – reduces viability in counter-screen for ATXN expression inhibitors. AID 651635. 400,000 compounds, 0.49% hits. S2 cells (HEK-293 line with an ATXN2-luciferase reporter) viability, CellTiter-Fluor protease fluorescence, 24 h. Potency, µM (highest dose often 56.7 µM), hits mostly cytotoxic; also: nearly all actives have a fitted effect of over 40% in size
# LDHA inh – blocks human lactate dehydrogenase A; purified LDHA, NADH/diaphorase-resazurin fluorescence; stronger effect = lower value; P00338; 480,000 compounds, 0.15% hits; activity change, % (values are at about 110 or 230 µM); in the data active = activity change below about -30%; inconclusive = mostly about -25% to -30%
#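 Enzyme activity of human lactate dehydrogenase 5 (2 nM; 0.06 mM NADH, 0.2 mM pyruvate, 5 min, RT) is measured via a resazurin/diaphorase fluorescence readout of residual NADH.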
# Hits are given with their value; 0 = inactive; ? = inconclusive; - = no result shown; ! = not active in a repeat; [ ] = remark or other dose. Sampled rows, rich in hits. Any-hit rate of the full collection: about 2.2%. Unless noted, calls follow the shape of the dose curve; as a rule, active = well fitted curve in the direction sought with a large enough effect; inconclusive = small, poorly fitted or top-dose-only effect, or another doubt; inactive = no such curve, though single readings can be large; an effect the other way counts as inactive or inconclusive.
SMILES,HepG2 viability,mIDH1 inhibitor,ATXN2 expr inh,TGFb SMAD3 inh,ATXN viability,LDHA inh
O=C1OC2(c3ccccc31)c1cc(I)c(O)c(I)c1Oc1c2cc(I)c(O)c1I,-,-,0,-,35.5µM,-
S=C(NCCN1CCOCC1)N/N=C/c1cccs1,8.9µM,0,-,4.5µM,5µM,0
CC(=O)OC[C@@H]1CN(Cc2ccccc2)C[C@H](n2cnc3c(NC4CCC4)ncnc32)O1,0,-,0,0,0,0
COc1ccc(CC2(CO)CCN(Cc3ccc(OC(F)(F)F)cc3)CC2)cc1,20µM,0,?,14µM,?,0
Cc1cccc2sc(NC(=O)CN3C(=O)NC4(CCCC4)C3=O)nc12,0,0,0,0,0,0
Cc1ccc(NC(=O)NCC2CCN(Cc3cccc(Cl)c3)CC2)cc1Cl,13µM!,0,?,?,?,0
c1ccc2c(C3=NNC(=NC4CC4)SC3)c[nH]c2c1,0,0,17.8µM,0,0,0
CC1=C/C(=C(\c2cc(C)c(O)c(Br)c2)c2ccccc2S(=O)(=O)O)C=C(Br)C1=O,0,0,?,0,11µM,0
CC(C)(C)c1ccc(O)c(/C=N\O)c1,0,0,0,0,0,0
NS(=O)(=O)c1ccc(NC(=O)c2nc(S(=O)(=O)Cc3ccccc3F)ncc2Cl)cc1,0,-,-,?,-,0
CCCC(=O)NC(c1ccc(N(C)C)cc1)c1ccc2cccnc2c1O (centres undefined),0,0,?,2.5µM,0,0
Cc1ccc(NC(=O)COC(=O)c2c(-c3ccccc3)noc2C)cc1,0,0,0,0,0,0
COc1ccc(-c2c(-c3ccc(O)cc3O)n[nH]c2C)cc1OC,0,0,0,0,0,0
CC(C)[C@H](NC(=O)OC(C)(C)C)c1nnc(S(=O)(=O)Cc2c(F)cccc2Cl)o1,20µM,0,?,11µM,-,0
CC(C)=NOc1cc(NC(=O)CCl)cc([N+](=O)[O-])c1,0,0,?,6.3µM,25µM,0
O=C(/C=C/C(Cl)(Cl)Cl)Nc1ccc(Cl)cc1,13µM,0,?,?,?,0
COC(=O)c1ccc(CON2C(=O)c3ccccc3C2=O)cc1,0,0,0,0,0,0
COc1cccc(-c2cc(NC=O)c3ncc(-c4cccc(C(=O)N(C)C)c4)n3c2)c1,0,-,?,0,?,0
Cc1cc2nc(-c3ccc[nH]c3=O)[nH]c2cc1C,0.89µM,0,-,?,-,0
Cc1cccc(Cl)c1OCCCn1ccnc1,0,0,-,?,-,-37
CC1CCN(c2ccc(-c3cccc(NC(=O)C(F)(F)F)c3)nn2)CC1,20µM,0,?,0,0,0
CC(/C=N/Nc1nc(N2CCCCC2)nc(N2CCCCC2)n1)=C\c1ccccc1,0,0,?,0,?,0
CCc1ccc(C2C(C#N)=C(N)C(C#N)(C#N)C3=CCC(C(C)(C)C)CC32)cc1 (centres undefined),0,37µM,0,?,0,0
Cc1nc(SCc2nc3ccc(Br)cc3[nH]2)c2oc3ccccc3c2n1,0,-,0,?,0,0
COc1cc(OC)nc(Nc2nc(C(N)Cc3ccccc3)cs2)n1 (centres undefined),0,-,0,?,0,0
SMILES,HepG2 viability,mIDH1 inhibitor,ATXN2 expr inh,TGFb SMAD3 inh,ATXN viability,LDHA inh
Cc1ccc(NC(=O)COc2ccc(/C=C3/SC(=Nc4ccccc4)N(Cc4cccnc4)C3=O)cc2)cc1,0,0,14µM,0,?,0
Cc1ccc(-c2cc(C(=O)N3N=C(C(F)F)CC3(O)C(F)F)c3ccccc3n2)cc1C (centres undefined),20µM,0,?,?,18µM,0
Cc1nn2c(NCc3ccccn3)cc(C(C)C)nc2c1-c1ccccc1,0,0,-,11µM,?,0
CCCCN1CC(c2nc3ccccc3n2CCCCOc2ccc(C)c(C)c2)CC1=O (centres undefined),0,0,?,11µM,-,0
O=C(CCl)Nc1cc(S(=O)(=O)N2CCCCCC2)ccc1Cl,0,0,?,0,18µM,0
Cc1cc(C)c(C(CC(=O)c2cccs2)C(C#N)C#N)c(C)c1 (centres undefined),12.6µM,0,?,17.8µM,-,0
C=CCC[C@@H](Cc1ccc(F)cc1)C(=O)OC[C@@H]1CCCN1C(=O)[C@H](CC=C)CC(=O)N[C@H](CO)Cc1ccccc1,0,0,?,11µM,-,0
CCOC(=O)c1ccc(NC(=O)C2CCCN(S(=O)(=O)c3ccc(F)cc3)C2)cc1 (centres undefined),0,0,32µM,0,?,0
O=C(Nc1ccn(CCCNCC(c2ccccc2)c2ccccc2)c(=O)n1)OCc1ccccc1,0,0,?,16µM,?,0
CC(C)(C)n1ncc2c(=O)n(Cc3ccc(SC(F)(F)F)cc3)cnc21,0,-,-,16µM,-,-
Cc1cc(NC(=O)Cn2c(=O)c3c(ncn3CCC(C)C)n(Cc3ccccc3)c2=O)no1,0,0,-,0,-,0
OC1(c2ccccc2)CC(c2ccccc2)c2ccccc2O1 (centres undefined),22.4µM,0,?,?,0,0
COc1ccc(C(O)c2nc(-c3cccc(C(F)(F)F)c3)cs2)cc1 (centres undefined),0,-,?,?,?,0
CCCS(=O)(=O)NCCc1sc2nc(-c3ccc(F)cc3)nn2c1C,0,0,-,0,-,0
FC(F)(F)c1nnc(-c2ccccc2)nc1Sc1ccc(Cl)cc1,0,0,28µM,0,-,0
O=C(Nc1cccc(-c2nnc(-c3ccccc3)o2)c1)c1ccc(Br)o1,0,0,?,?,35µM,0
O=C(O)CCCSc1ccc(Cl)cc1,-,-,-,-,-,0
O=C(c1ccc(OC2CCN(Cc3cccc(F)c3)CC2)cc1)N1CCCCC1,0,0,0,0,?,0
COc1ccc(NC(=O)c2oc3ccccc3c2NC(=O)c2cc(=O)c3c(C)cc(C)cc3o2)cc1,0,0,0,0,0,0
COCCNc1nc(NCCCN2CCCC2=O)c2sc(-c3ccccc3)cc2n1,0,-,0,0,?,0
Cc1nnc(SCC(=O)N2CCCC2)n1-c1ccc(F)cc1,4.5µM,0,0,0,0,0
O=S(=O)(c1ccc(-n2cnnn2)cc1)N1CCN(c2ccccc2F)CC1,0,0,-,0,0,0
COc1ccc(-c2ccc(C(=O)N3CCN(C)CC3)c3occc23)c(C)c1,0,-,0,0,0,0
